# Assay results as given in the supplement of paper PMC6555819.
# What was measured:
# Assay in all cases: PBM binding z-score (relative to random genomic background probes); higher = stronger binding; sequences stand for … in GC…GCGATTGACAGCGTAGAATGAAGG
# [1] = system: FXR:RXRa (NR concentration 270 nM, RXRa partner concentration 90 nM)
# In short: (§1)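 Binding z-scores take random background probes as their reference. They come from custom Agilent 4×180K protein-binding microarrays incubated 1 h with ligand-free nuclear receptor dimers, with antibodies against each partner (one per run) detecting binding. Scanned fluorescence was regression-normalized.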
# [2] = system: LXRa homodimer (NR concentration 270 nM)
# In short: as §1
# [3] = system: LXRb homodimer (NR concentration 270 nM)
# In short: as §1
# [4] = system: PPARg:RXRa (NR concentration 180 nM, RXRa partner concentration 90 nM)
# In short: as §1
# [5] = system: PPARg:RXRa 270nM:90nM, anti-RXR (NR concentration 270 nM, RXRa partner concentration 90 nM)
# In short: as §1
# [6] = system: PPARg:RXRa 30nM:10nM, anti-RXR (NR concentration 30 nM, RXRa partner concentration 10 nM)
# In short: as §1
# [7] = system: PPARg:RXRa 90nM:30nM, anti-RXR (NR concentration 90 nM, RXRa partner concentration 30 nM)
# In short: as §1
# [8] = system: PPARg:RXRa DBDmut IVT, anti-RXR (DBD mutation: RXRa K156A/R161A, NR concentration 270 nM, RXRa partner concentration 90 nM)
# In short: as §1
# [9] = system: PPARg:RXRa IVT, anti-PPARg (NR concentration 270 nM, RXRa partner concentration 90 nM)
# In short: as §1
# [10] = system: PPARg DBDmut:RXRa IVT, anti-PPARg (DBD mutation: PPARg1 K132A/R137A, NR concentration 270 nM, RXRa partner concentration 90 nM)
# In short: as §1
# [11] = system: PPARg DBDmut IVT, anti-PPARg (DBD mutation: PPARg1 K132A/R137A, NR concentration 270 nM)
# In short: as §1
# [12] = system: PPARg homodimer (NR concentration 180 nM)
# In short: as §1
# [13] = system: PXR:RXRa (NR concentration 270 nM, RXRa partner concentration 90 nM)
# In short: as §1
# [14] = system: PXR homodimer (NR concentration 270 nM)
# In short: as §1
# [15] = system: RARa:RXR (NR concentration 270 nM, RXRa partner concentration 90 nM)
# In short: as §1
# [16] = system: RARa homodimer (NR concentration 270 nM)
# In short: as §1
# [17] = system: RARb:RXRa (NR concentration 270 nM, RXRa partner concentration 90 nM)
# In short: as §1
# [18] = system: RARb homodimer (NR concentration 270 nM)
# In short: as §1
# [19] = system: LXRa:RXRa (NR concentration 270 nM, RXRa partner concentration 90 nM)
# In short: as §1
# [20] = system: PPARa:RXRa (NR concentration 270 nM, RXRa partner concentration 90 nM)
# In short: as §1
Sequence,PBM binding z-score [1],PBM binding z-score [2],PBM binding z-score [3],PBM binding z-score [4],PBM binding z-score [5],PBM binding z-score [6],PBM binding z-score [7],PBM binding z-score [8],PBM binding z-score [9],PBM binding z-score [10],PBM binding z-score [11],PBM binding z-score [12],PBM binding z-score [13],PBM binding z-score [14],PBM binding z-score [15],PBM binding z-score [16],PBM binding z-score [17],PBM binding z-score [18],PBM binding z-score [19],PBM binding z-score [20]
ATATGTAGGTTACATCCGGGTCATCCAGGCTATG,1.91,1.67,0.838,6.12,5.21,2.47,4.55,7.32,7.51,3.31,2.5,2.45,3.45,1.14,3.67,0.961,2.3,3.26,–,–
TCTAGTCGGTCAAAGGTCACACACTCGAAATGCG,6.97,5.28,2.21,–,10.2,11.1,11.4,5.17,6.92,1.34,1.59,5.59,6.26,1.5,–,2.61,5.34,5.22,–,–
TAGCCTAAGTCATGCGGGCCAGTATAGTGTCGGC,–,-0.595,-1.13,-0.117,-0.602,-0.673,-0.77,-0.333,-0.138,-0.862,-1.37,-0.139,-0.538,-0.831,-0.11,-1.14,-0.165,-0.506,-0.396,-0.167
GATACAGGGTCGGCTAGAGGCCAGAGTATGGAAA,–,-0.632,-1.28,0.561,0.616,-0.167,0.215,-0.804,-0.134,-0.784,-0.716,0.88,0.712,-0.222,1.39,-0.471,1.56,1.32,0.191,1.36
CAGCATAGGTCAGGGCCAGTATAGGAGGAACGTT,–,-0.16,-0.316,2.08,1.98,0.464,0.958,0.577,1.1,-0.177,-0.223,1.42,1.36,0.189,2.17,0.463,3.89,3.19,2.57,3.86
TCTGCTAGGTCAACGTTGGTCAGCTAATCTGCTA,3.38,-0.139,0.362,2.49,3.4,1.9,2.71,3.92,4.38,-0.219,0.673,0.191,1.56,-0.62,2.22,-1.27,4.03,3.31,–,–
TCTGCTAGGTCAACGATGGTCAGTTAATCTGCTA,–,-0.279,0.325,2.14,2.8,1.79,2.47,4.02,4.08,0.247,0.848,1.07,1.88,-0.482,2.17,-0.966,4.04,3.26,2.65,3.04
TTACCAAGGTGAAAGGTCGTTGCTGCACGCCTTG,–,0.401,-0.185,8.98,7.85,8.63,8.9,2.97,5.07,0.655,0.268,1.88,3.88,0.364,5.58,-0.419,3.14,2.59,3.07,5.33
CCTACTGGGTCAAAGGTCATTGATTCCAATGCTC,7.5,5.27,1.18,–,11.2,12.3,13,7.6,8.67,3.67,3.47,7.2,–,3.3,–,2.65,–,5.06,–,–
TCTAGTGGGTCAAAGGTCACACACTCGAAATGCG,7.63,3.93,1.59,–,11.1,12.2,12.6,7.68,8.52,2.65,1.71,4.18,–,1.74,–,2.97,–,5.22,–,–
CCGAGTAGGTTACTAGGGGGCATTCAGTGCGAAT,2.3,6.06,–,2.37,3.48,1.14,2.93,4.55,4.9,–,–,1.47,4.21,6.49,2.34,0.177,1.92,2.16,–,–
CCTTACGGGTCCCTCCAGGTTATAGCATCGGAGT,–,-0.112,-0.475,-0.172,-0.6,-0.679,-0.697,-1.14,-0.601,-1.12,-1.29,0.547,0.139,-0.00641,0.181,-0.487,0.0941,0.0845,-0.148,-0.0853
CGTCAAAGTCCAAGGTAACGTAACAGAAAGCAGC,–,0.0661,-0.271,0.688,0.296,0.129,0.303,0.295,0.33,0.185,0.896,0.652,-0.079,0.233,0.165,0.428,1.52,0.655,-0.0963,0.351
CAAACTAGGTCAAAAGGTCAAAGTCCGCTTCCCG,7.44,6.17,2.63,10.2,8.73,7.62,9.1,8.5,8.17,1.83,1.09,7.65,6.71,2.96,–,5.47,–,6.38,–,–
CCGAGTAGGTTACGAGGGGTCATTCAGTGCGAAT,4.94,6.16,–,4.13,4.4,1.73,3.54,4.41,4.3,–,–,4.32,–,10.4,6.71,1.29,3.35,3.68,–,–
AGTCAAAGTTCATCTAGGTCACGTAAGATATGCT,7.54,7.38,2.1,7.93,7.25,4.56,6.61,3.49,6.09,1.86,2.18,4.77,–,13.9,6.05,2.4,–,5.12,–,–
TCTAGTTGGTCACGGAGGGCACACACGACGGGTA,–,-0.107,0.00573,1.25,2.05,2.8,2.39,2.05,2.85,0.649,0.752,1.2,1.11,0.255,1.01,0.42,2.35,2.28,0.609,1.38
AGAATGAGGTCATACGTAGATCAGGGAAGAAAGT,–,1.75,1.92,7.83,7.25,4.88,6.67,6.81,6.69,1.6,2.79,2.06,4.89,1.94,5.04,1.17,4.84,3.6,6,6.29
ATTTGTAGGTTACATCCGGGTCATTCAGGCTATG,–,2.84,1.83,4.22,4.28,2.12,3.26,6.92,6.29,3.31,2.1,3.38,4.12,4.01,4.19,2.72,2.77,3.43,5.11,4.12
TAGCCTAGGGCATTCAGGGGCCAGTATAGAAAGC,–,-0.233,-0.352,0.0283,-0.154,-0.552,-0.385,-0.268,0.75,-0.631,-1.01,-0.114,-0.0151,-0.113,0.405,-0.803,1.42,1.35,-0.052,0.0278
CCGAGAAGGTTACGAGGGGGCATTCAGTGCGAAT,4.03,1.76,–,1.9,2.99,0.996,1.72,1.32,2.5,–,–,2.11,5.85,5.71,4.07,0.612,3.24,2.66,–,4.3
ACTTAAGGGTCAACGAGGTTATAGCACGCGTATA,–,1.86,1.21,7.09,6.95,3.18,5.51,3.78,4.06,2.52,3.33,4.43,6.26,6,6.74,2.01,5.29,4.31,6.42,6.46
TCTCGGAGGACACCAAAGGTCAGAGCTCGACATC,–,3.82,-0.0325,2.04,3.71,2.56,3.22,1.47,1.71,-0.171,-0.615,3.42,4.41,0.454,4.86,1.44,4.21,4.64,4.25,3.65
CCTACTGGGCCAAAAAGGTCATTGATGCCGATAA,3.46,3.19,-0.142,3.35,3.98,1.41,3.38,3.88,3.76,-0.582,-0.854,3.07,4.63,3.96,4.97,0.857,3.97,4.43,–,–
TGAATGAGGTTAAATATCAGGGAACGTGGCGTCG,–,-0.0698,0.686,2.51,3.17,1.45,2.46,2.43,2.35,0.916,0.956,0.766,1.35,0.413,1.91,0.347,2.17,0.735,2.5,3.72
CAAAATAGGTCACCGGAAGGTCAAAGTCCGCATG,7.48,5.46,1.73,9.14,7.64,6.2,7.69,7.95,8.01,1.87,1.44,8.87,6.56,1.96,8.2,4.27,–,5.89,–,–
CCGAGGAGGTTACGAGGGGGCATTCAGTGCGAAT,4.41,1.63,–,2.38,3.52,0.838,2.45,1.54,3.07,–,–,1.6,6.25,6.9,3.97,-0.256,2.89,2.52,–,–
CCTACTGGGTCACGAAAGGTCATTGATTCAGTGA,6.45,6.45,0.81,9.12,7.71,5.23,6.95,7.12,8.65,1.64,2.22,4.41,–,2.09,–,2.35,–,5.9,–,–
GGAACGAGGGCATTCGAGTTCATAGCATGGCGAT,3.41,6.2,-0.617,1.4,1.33,-0.096,0.725,2.82,2.61,0.143,-0.584,0.888,–,14,2.84,-0.506,2.75,2.4,–,–
